Laboratory results as given in PubChem BioAssay.
The source made the active and inactive calls.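 Rule for the calls, unless noted: active = visually confirmed hit in the image check and inhibition above 20%; inconclusive = visually confirmed hit but inhibition not above 20%; inactive = no visual hit in the image check.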

What was measured:
[1] = inhibitors of TNFa-induced NFkB p65 translocation, primary screen, imaging, HUVEC, MLSMR starter and 10KST1 sets (AID 438;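 active = inhibition above 20% together with a positive visual image hit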;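 note: compound added about 3h40 before a 20 min TNFalpha stimulation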;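 for inhibition: signal is the nuclear over cytoplasmic p65 intensity ratio per well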); conditions: HUVEC TNFa-induced p65 nuclear translocation; cell count: measured here: nuclei count (cytotoxicity indicator), at 2.08 µM; inhibition: at 2 µM, stronger effect = higher value, 0% TNFa-plus-vehicle, 100% no-TNFa wells
[2] = inhibitors of mutant huntingtin aggregation, primary screen, imaging, exon1htt(103Q)mCFP cells, high-content imaging (AID 483;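 active = visual image review flags a hit and inhibition of aggregation exceeds 20%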;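 note: compound exposure lasted 3 days before fixation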;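 for nuclei count: percent of the per-plate median nuclei count of sample wells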); conditions: exon1htt(103Q)mCFP cell line, aggregate imaging, at 2 µM; inhibition of aggregation: stronger effect = higher value; nuclei count: measured here: cell count, toxicity
[3] = inhibitors of E-selectin induction by TNFa, primary screen, imaging, HUVEC, immunofluorescence, MLSMR starter and 10KST1 sets (AID 487); conditions: HUVEC TNFalpha-induced E-selectin immunofluorescence imaging, at 2 µM; inhibition: stronger effect = higher value; nuclei count: measured here: cell number, toxicity;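 for inhibition: signal is fraction of cell area covered by stained E-selectin grains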;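 for nuclei count: 100% = median nuclei count of all wells on the same plate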
[4] = target: Voltage-gated potassium channel subunit beta-2 (Rattus norvegicus) (UniProt P62483); test: KvBeta enzyme negative modulators, primary screen, biochemical, NADPH fluorescence (AID 622;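 active = fluorescence slope higher than the sample average by over 3 SD, cut at about -0.22 in these data, passing the limit was not always enough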;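 note: slope of raw intensity against log time taken from 70 to 1610 s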); conditions: recombinant KvBeta, 4-cyanobenzaldehyde reduction, at 10 µM, stronger effect = higher value
Chain of Voltage-gated potassium channel subunit beta-2 (Rattus norvegicus) (P62483 whole entry, looked up): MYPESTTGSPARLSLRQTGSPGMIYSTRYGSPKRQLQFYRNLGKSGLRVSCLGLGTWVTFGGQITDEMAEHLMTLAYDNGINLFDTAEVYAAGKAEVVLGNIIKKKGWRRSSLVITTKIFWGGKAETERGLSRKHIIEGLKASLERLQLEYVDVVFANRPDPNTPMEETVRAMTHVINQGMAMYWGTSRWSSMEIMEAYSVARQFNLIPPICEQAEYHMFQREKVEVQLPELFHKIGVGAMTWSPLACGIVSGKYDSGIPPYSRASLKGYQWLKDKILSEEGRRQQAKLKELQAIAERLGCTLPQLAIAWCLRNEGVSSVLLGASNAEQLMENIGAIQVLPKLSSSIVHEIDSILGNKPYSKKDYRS

[5] = target: Voltage-gated potassium channel subunit beta-2 (Rattus norvegicus) (UniProt P62483); test: KvBeta positive modulators, primary screen, biochemical, NADPH fluorescence (AID 623;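 active = NADPH fluorescence slope more negative than the mean of all samples by about 3 SD, 99.7% confidence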;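 note: fluorescence intensity change per second fitted from 20 to 320 s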); conditions: Recombinant KvBeta, NADPH fluorescence decrease slope, 10 min; at 10 µM; stronger effect = lower value
[6] = target: Alpha-2C adrenergic receptor (Homo sapiens) (UniProt P18825); test: modulators of alpha2C/GIRK thallium flux, primary screen, cell-based, HEK293 alpha2C/GIRK1/2 (AID 624;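 active = fluorescence slope after compound addition differing from the mean of all screened samples at 99.7% confidence, in either direction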;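 note: slope of fluorescence ratio to pre-addition baseline per second over 15 to 24 s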); conditions: thallium flux BTC fluorescence, at 10 µM, actives lie on both sides
Chain of Alpha-2C adrenergic receptor (Homo sapiens) (P18825 whole entry, looked up): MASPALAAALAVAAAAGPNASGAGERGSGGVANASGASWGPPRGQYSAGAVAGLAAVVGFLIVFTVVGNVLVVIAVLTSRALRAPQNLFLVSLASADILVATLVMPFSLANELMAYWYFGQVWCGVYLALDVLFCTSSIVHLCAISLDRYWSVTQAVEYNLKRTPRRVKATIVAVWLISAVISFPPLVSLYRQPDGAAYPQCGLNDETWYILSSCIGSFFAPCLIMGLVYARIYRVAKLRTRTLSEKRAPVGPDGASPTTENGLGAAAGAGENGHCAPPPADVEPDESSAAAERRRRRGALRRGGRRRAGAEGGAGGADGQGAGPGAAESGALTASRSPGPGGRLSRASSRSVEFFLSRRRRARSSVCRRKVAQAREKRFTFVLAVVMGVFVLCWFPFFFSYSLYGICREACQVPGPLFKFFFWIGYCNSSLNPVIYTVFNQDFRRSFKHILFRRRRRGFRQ

[7] = inhibitors of Sendai virus-induced IRF3 signaling, primary screen, TLR/RLR signaling modifier project, cell-based, Sendai virus stimulus, luciferase, 10K MLSCN set (AID 602276;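 active = inhibition at or above 50% at 10 µM; inactive = inhibition below 50%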;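 note: firefly luciferase from ISG56 promoter only with Renilla not read in this screen; 0% = Sendai virus plus DMSO and 100% = medium plus DMSO without virus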); conditions: HEK293 RL24 IRF3 luciferase reporter, at 10 µM, stronger effect = higher value
[8] = inhibitors of poly I:C-induced TLR3 signaling, primary screen, cell-based, poly I:C stimulus, luciferase, 10K MLSCN set (AID 602277;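 active = inhibition of the reporter signal at or above 50%; inactive = inhibition below 50%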); conditions: HEK293-TLR3 RL24 IRF3 luciferase reporter, at 10 µM, stronger effect = higher value

Row | Structure (SMILES) | cell count [1] | inhibition [1] | inhibition of aggregation [2] | nuclei count [2] [%] | inhibition [3] | nuclei count [3] [%] | fluorescence slope [4] | NADPH fluorescence slope [5] | slope [6] | inhibition [7] | inhibition [8]
1 | c1ccc(-n2ncc3c(NCc4cccs4)ncnc32)cc1 | 338 | -5.7% (inactive) | -6% (inactive) | 94.4 | -3.7% (inactive) | 118 | -0.415 (inactive) | -4.2e-05 (inactive) | 0.00561 (inactive) | -19.7% (inactive) | -78.7% (inactive)
2 | CC(=O)Nc1cc2c(nc1C)nc(C)n2Cc1ccc(Br)cc1 | 419 | -1.6% (inactive) | 7.8% (inactive) | 92 | -83.5% (inactive) | 118 | -0.526 (inactive) | -0.000178 (inactive) | 0.00402 (inactive) | 15% (inactive) | -9.25% (inactive)
3 | COc1ccc(OC)c(NC(=O)C2C3CC4OC(=O)C2C4C3)c1 (stereo not drawn) | 318 | -5.7% (inactive) | 6.4% (inactive) | 117 | -119% (inactive) | 114 | -0.322 (inactive) | -5.4e-05 (inactive) | 0.0056 (inactive) | 13.4% (inactive) | 18.6% (inactive)
4 | CCOC(=O)C1CCN(C(=O)c2ccc(Cl)c(Cl)c2)CC1 | 322 | 4.4% (inactive) | 7.9% (inactive) | 83.5 | -64.6% (inactive) | 110 | -0.522 (inactive) | 1.1e-05 (inactive) | 0.00596 (inactive) | -22.5% (inactive) | -5.49% (inactive)
5 | Cc1ccccc1-n1nc(C)c2cc(C(=O)NCc3cccnc3)sc21 | 374 | -1.1% (inactive) | -18.9% (inactive) | 116 | -51.5% (inactive) | 113 | -0.493 (inactive) | -6.5e-05 (inactive) | 0.0199 (active) | 10.7% (inactive) | 44.3% (inactive)
6 | O=C(Nc1cccc(-c2nnc(-c3ccccc3)o2)c1)C1CCCCC1 | 666 | -2.8% (inactive) | -15.1% (inactive) | 109 | -21.3% (inactive) | 116 | -0.589 (inactive) | -1.7e-05 (inactive) | 0.00531 (inactive) | -20.4% (inactive) | -62.4% (inactive)
7 | Cc1ccccc1OCC(O)CN (stereo not drawn) | 298 | 15.6% (inactive) | 32.2% (active) | 104 | 14.2% (inactive) | 95.6 | -0.542 (inactive) | 1.7e-05 (inactive) | 0.00273 (inactive) | -20.3% (inactive) | -17.4% (inactive)
8 | O=C(Nc1nc(-c2ccc(S(=O)(=O)N3CCCC3)cc2)cs1)C1COc2ccccc2O1 (stereo not drawn) | 731 | 3.6% (inactive) | -24.6% (inactive) | 91.5 | 24% (inactive) | 81.4 | -0.413 (inactive) | -2.5e-05 (inactive) | 0.00956 (active) | 7.86% (inactive) | 2.65% (inactive)
